From PubChem BioAssay
FMDV inh: blocks foot and mouth disease virus. 410,000 compounds, 1.2% hits. FMDV antiviral cell-based qHTS. Potency, µM (doses to about 57.9 µM), actives largely listed as inhibitors. AID 1159524; calls by dose curve; tested in HEK293T cells; note: read-out not given here; nearly all actives have a fitted effect of over 45% in size
HCMV inh: inhibitors of human cytomegalovirus | HFF cells, HCMV-luciferase reporter, 72 h; stronger effect = lower value | 410,000 compounds, 4.5% hits | AID 1259415 | activity change, negative = inhibition, % at 57.5 µM; in the data active = activity change below about -60%; inconclusive = no clear call, values can overlap the other calls; inactive = above about -39%
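Steps: HFFs plated, 16 h 37C; compounds added; HCMV-luciferase added to MOI 1 PFU/cell; 72 h 37C; OneGlo reagent, 5 min room temperature; luminescence read, normalized to controls.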
LASV entry inh: inhibitors of Lassa virus binding or cell entry. Lassa virus pseudotype entry inhibition, cell reporter. Potency, µM (top dose mostly 37.9 µM), hits mostly inhibitors. 300,000 compounds, 1.2% hits. AID 540256; calls by dose curve; tested in HEK293 cells; note: nearly all actives have a fitted effect of over 50% in size
HCV inhibitor: HCV inhibition; Potency, µM (doses to about 41.8 µM), hits mostly inhibitors; Huh7.5.1 HCVcc-Cre infection, luciferase reporter, 44 h; AID 651820; 340,000 compounds, 3.4% hits; active = well fitted inhibition curve with a large enough effect; inconclusive = small, poorly fitted or top-dose-only effect, or another doubt; inactive = no such curve, though single readings can be large or run the other way
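Cells seeded at 1,000/well and cultured 4 h, then compounds added followed by HCVcc-Cre virus (~0.5 moi). After 44 h further culture, luciferase substrate was added, plates held 15 min at room temperature, and luminescence read for 15 sec.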
SARS PLP yeast: SARS-CoV PLP inhibition in yeast. Potency, µM (highest dose often 32.9 µM), hits mostly activators. AID 485353. 330,000 compounds, 0.19% hits. S. cerevisiae expressing SARS-CoV PLpro, growth rescue; calls by dose curve; note: nearly all actives have a fitted effect of over 55% in size
MARV entry inh: blocks Marburg virus binding to or entry into cells. Marburg virus pseudotyped entry inhibition, cell reporter. Potency, µM (doses to about 37.8 µM), most hits filed as inhibitors. 300,000 compounds, 1.8% hits; calls by dose curve; tested in HEK293 cells
Each line names hits and unclear results; the compound was inactive in the other large screens; ! = repeats disagree. Rows were chosen to be rich in hits. Some 8% of all compounds tested hit in one or more screens of this group.

COc1ccc(Cn2c(=O)[nH]c3cc(C(=O)N4CCN(c5cc(C)ccc5C)CC4)ccc3c2=O)cc1	MARV entry inh inconclusive (no result: HCV inhibitor, SARS PLP yeast)
COC(=O)c1ccccc1NC(=O)N1CCN(c2ccc(F)cc2)CC1	HCMV inh -63 (no result: LASV entry inh, MARV entry inh)
CSc1nc2ccccc2n1CC(=O)N1CCCCC1	none
Cc1ccc(C(=O)Nc2ccc3c(c2)CCC3)cc1S(=O)(=O)N1CCOCC1	HCMV inh -62, HCV inhibitor inconclusive, MARV entry inh inconclusive
COc1ccc(/C=C/C(=O)Nc2cccc(S(=O)(=O)NC3=NCCCCC3)c2)cc1	HCV inhibitor inconclusive (no result: LASV entry inh, MARV entry inh)
Cc1cccc(N(C(=O)CCC(=O)Nc2nccs2)C(C(=O)NC(C)(C)C)c2ccc(O)cc2)c1 (stereo not drawn)	LASV entry inh inconclusive, MARV entry inh 2.8µM
COc1cc(C(=O)NN=C2c3ccccc3-c3ccccc32)cc(OC)c1OC	HCMV inh -88 (no result: FMDV inh, LASV entry inh, HCV inhibitor, SARS PLP yeast, MARV entry inh)
CC(Oc1ccc(Cl)cc1Cl)C(=O)NNC(=O)c1ccncc1 (stereo not drawn)	none
C=C1C(=O)O[C@@H]2[C@H]1CC[C@H](C)[C@]1(O)CCC(=O)[C@@]21C	HCMV inh -67.5, HCV inhibitor inconclusive (no result: LASV entry inh, MARV entry inh)
Cc1nc2cc(-c3ccsc3-n3c(C)ccc3C)[nH]n2c(=O)c1Cl	FMDV inh 32µM
Cc1ccc(-c2noc(CCC(=O)N(C)c3ccccc3F)n2)cc1	LASV entry inh inconclusive (no result: HCV inhibitor, SARS PLP yeast)
CCOc1ccccc1CNC(=O)c1ccc(Cn2c(=O)c3cccn3c3cccnc32)cc1	none (no result: HCV inhibitor, SARS PLP yeast, MARV entry inh)
CCOC(=O)Nc1ccc(OC)c([N+](=O)[O-])c1	none
CCCC1CCC(C(=O)n2nc(N)c3cc4ccc(OC)cc4nc32)CC1 (stereo not drawn)	none
N/C(=N\OCc1ccccc1)c1nonc1N	none (no result: LASV entry inh, MARV entry inh)
CC(C)C[C@@H](C(=O)NC1CCN(Cc2ccccc2)CC1)N1C(=O)N2CCc3c([nH]c4ccccc34)[C@@]2(C)C1=O	FMDV inh inconclusive, HCV inhibitor inconclusive (no result: LASV entry inh, MARV entry inh)
CCOC(=O)c1cn(Cc2cccc(Cl)c2)nn1	LASV entry inh inconclusive, MARV entry inh inconclusive
Clc1cccc(-c2cccc3nccn23)c1Cl	HCMV inh -79 (no result: LASV entry inh, HCV inhibitor, SARS PLP yeast, MARV entry inh)
Cc1cccc(OCC(=O)N(Cc2ccc(C(C)(C)C)cc2)Cc2ccco2)c1	HCMV inh -82, LASV entry inh inconclusive (no result: HCV inhibitor, SARS PLP yeast)
CCOc1ccc(NC(=O)CCn2c(=O)c3cccn3c3cccnc32)cc1	none (no result: HCV inhibitor, SARS PLP yeast, MARV entry inh)
CC(=O)c1ccc(Nc2cc(C)nc3nc(Cc4ccc(Cl)cc4)nn23)cc1	FMDV inh inconclusive (no result: HCV inhibitor, SARS PLP yeast)
COc1ccccc1NC(=O)c1c(-c2ccc(C)cc2)nnc2ccccc12	none (no result: HCV inhibitor, SARS PLP yeast, MARV entry inh)
O=C(NC(=S)Nc1ccccc1N1CCCC1)c1ccc([N+](=O)[O-])cc1	HCMV inh inconclusive, HCV inhibitor inconclusive, SARS PLP yeast inconclusive
CCOc1cc(N2CCOCC2)c(OCC)cc1NC(=O)c1cc(-c2ccco2)nc2ccccc12	HCMV inh inconclusive, LASV entry inh inconclusive, MARV entry inh 16µM (no result: FMDV inh)
CC(=O)c1cc2c(cc1NC(=O)c1cnn(-c3ccc(C)cc3)c1-n1cccc1)OCO2	none (no result: HCV inhibitor, SARS PLP yeast, MARV entry inh)
Cc1nc(CN2CCN(C(=O)NC3(c4ccccc4)CC3)CC2)cs1	HCMV inh -77.0
CCN(Cc1ccccc1)C(=O)Cn1c(=O)n(-c2ccc(Cl)cc2)c(=O)c2c(C)c(C)sc21	none (no result: HCV inhibitor, SARS PLP yeast)
O=C(Nc1cc(Cl)ccn1)C1CCN(S(=O)(=O)c2cccs2)CC1	FMDV inh inconclusive, HCMV inh -73, LASV entry inh inconclusive, HCV inhibitor inconclusive, MARV entry inh inconclusive
COc1cccc(N2CCN(c3nc(-c4ccccc4C)cc(=O)[nH]3)CC2)c1	HCMV inh -98, HCV inhibitor inconclusive (no result: LASV entry inh, MARV entry inh)
COc1ccc(NS(=O)(=O)c2cc(NC(=O)c3cnc(C)cn3)ccc2N2CCCCC2)cc1	HCMV inh -74, LASV entry inh inconclusive, HCV inhibitor inconclusive, MARV entry inh inconclusive
COc1ccccc1/C=C/C(=O)Nc1cccc(S(=O)(=O)NC2=NCCCCC2)c1	LASV entry inh inconclusive, HCV inhibitor inconclusive, MARV entry inh 11.2µM
O=C(NC1CCCC1)c1ccc(COc2ccccc2Br)o1	HCV inhibitor 12.6µM, SARS PLP yeast inconclusive (no result: LASV entry inh, MARV entry inh)
CCCCC/C=C\C\C=C/C=C/C=C/[C@@H](SC[C@H](N)C(=O)NCC(=O)O)[C@@H](O)CCCC(=O)O	none (no result: HCMV inh, LASV entry inh, HCV inhibitor, SARS PLP yeast, MARV entry inh)
COC(=O)[C@@]1(Cc2ccc(F)cc2)[C@H]2c3cc(C(=O)N(C)C)n(Cc4ccccc4)c3C[C@H]2CN1C(=O)c1ccccc1	FMDV inh inconclusive, HCMV inh inconclusive, LASV entry inh inconclusive, MARV entry inh 13µM
CC(C)C[C@H]1CN([C@@H](Cc2ccc(O)cc2)CN2CCCC2CN2C(=S)NC[C@@H]2Cc2ccccc2)C(=S)N1CC1CCCCC1 (stereo partly drawn)	none (no result: LASV entry inh, HCV inhibitor, SARS PLP yeast, MARV entry inh)
CC(=O)N1CCc2cc(S(=O)(=O)NC(Cc3ccccc3)C(=O)Nc3ccc(C)cc3C)ccc21 (stereo not drawn)	none (no result: HCV inhibitor, SARS PLP yeast)
CSc1ncccc1C(=O)N1CCOc2ccc(C(C)(O)CCn3cccn3)cc2C1 (stereo not drawn)	none (no result: HCMV inh, LASV entry inh, HCV inhibitor, SARS PLP yeast, MARV entry inh)
CCCNC(=O)c1cc2nc(-c3ccc(Br)cc3)cc(C(F)(F)F)n2n1	none (no result: HCV inhibitor, SARS PLP yeast)
C=C1CCC2[C@](C)(CO)[C@H](O)CC[C@@]2(C)[C@@H]1C/C=C1\C(=O)OC[C@H]1O (stereo partly drawn)	FMDV inh inconclusive, HCMV inh -107, HCV inhibitor inconclusive (no result: LASV entry inh, MARV entry inh)
CCC(=O)NC(c1ccco1)c1cc(Br)c2cccnc2c1O (stereo not drawn)	HCMV inh inconclusive (no result: LASV entry inh, HCV inhibitor, MARV entry inh)
COc1cc(C(=O)N/N=C(\C)c2ccccn2)cc(OC)c1OC	HCMV inh -88, LASV entry inh inconclusive, MARV entry inh inconclusive
Cc1ccc(C(=O)Nc2cccc(S(=O)(=O)N3CCCCC3)c2)cc1[N+](=O)[O-]	FMDV inh inconclusive, HCV inhibitor 7.1µM (no result: LASV entry inh, MARV entry inh)
N#Cc1cc2sc3nc4ccccc4n3c2cc1C#N	none (no result: FMDV inh, HCMV inh, LASV entry inh)
CCOc1ccc(NC(=O)CC2C(=O)N(c3ccc(F)cc3)C(=O)N2Cc2ccc(OC)c(OC)c2)cc1 (stereo not drawn)	none (no result: HCV inhibitor, SARS PLP yeast)
CN(C)CCCn1c2c3ccccc3ccc2c2oc(=O)c3ccccc3c21	HCMV inh -92, LASV entry inh inconclusive, HCV inhibitor inconclusive, MARV entry inh inconclusive (no result: SARS PLP yeast)
CCOc1ccc(NC(=S)N(CCc2c(C)[nH]c3ccccc23)Cc2ccco2)cc1	HCV inhibitor inconclusive
Cc1cccc(C)c1NC(=O)COc1ccccc1C(=O)Nc1ccc(Br)cn1	HCMV inh -65, MARV entry inh inconclusive
Cn1cnc(S(=O)(=O)N2CCCC(C(=O)Nc3ccc(OC(F)(F)F)cc3)C2)c1 (stereo not drawn)	none (no result: HCV inhibitor, SARS PLP yeast, MARV entry inh)
